PubChem BioAssay (NCATS)
Records with an inconclusive call do not appear. Entries that show only a call come without a potency. The source made the active and inactive calls. Calls follow the shape of the dose curve; as a rule, active = well fitted curve in the direction sought with a large enough effect; inconclusive = small, poorly fitted or top-dose-only effect, or another doubt; inactive = no such curve, though single readings can be large; an effect the other way counts as inactive or inconclusive.

Key:
[1] = Confirmation and Secondary Assay for Modulators of Hemoglobin Beta Chain Splicing at IVS2 654 locus (AID 910);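 also: HeLa cells stably carrying EGFP split by mutant beta-globin IVS2-654 intron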
How it was run: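 HeLa cells stably expressing EGFP interrupted by β-globin IVS2-654 intron, seeded overnight in Opti-MEM/2% FCS, then treated 2 days at 37 °C. Restored splicing read as total peak GFP intensity per well by laser scanning cytometry (488 nm excitation, 500–520 nm emission); 500 nM antisense PNA as control.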

[2] = biological target: Ubiquitin carboxyl-terminal hydrolase 1 (Homo sapiens) (UniProt O94782); experiment: Inhibitors of USP1/UAF1: Pilot qHTS (AID 504865);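 also: rhodamine fluorescence freed from ubiquitin-rhodamine substrate followed over time; top concentration of the series differs between compounds; nearly all actives have a fitted effect of over 35% in size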
How it was run: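 1nM USP1/UAF1 + cpd, 15 min RT; start w/ Ub-Rho 150nM final; kinetic FL 480/540 nm, 6 reads q60 s. Buffer 50mM HEPES pH 7.8, 0.5mM EDTA, 1mM TCEP, 0.01% Tween-20, 0.1 mg/ml BSA.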

[3] = biological target: Luciferin 4-monooxygenase (Photinus pyralis) (UniProt P08659); experiment: Biochemical firefly luciferase enzyme assay for NPC (AID 624030);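 also: purified P. pyralis luciferase at 10 nM with luciferin and ATP substrate; nearly all actives have a fitted effect of over 70% in size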
How it was run: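 Purified P. pyralis luciferase at 10 nM in 50 mM Tris Acetate (final), luminescence read within 5 minutes of enzyme addition to compounds. Activity normalised to PTC124 versus DMSO; concentration-response curves classed by r2, magnitude and activity.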

[4] = S16 Schwann cell viability assay (CellTiter-Glo assay) (AID 624031);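 also: cellular ATP luminescence as a viability measure; nearly all actives have a fitted effect of over 70% in size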
How it was run: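 Luminescent ATP read-out (CellTiter-Glo) after 24 h compound exposure of native S16 rat Schwann cells at 37 °C. Signals were normalized between cell-free wells and DMSO-treated cells, set as 0% activity.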

[5] = S16 Schwann cell PMP22 intronic element firefly luciferase assay (AID 624032); also: nearly all actives have a fitted effect of over 30% in size
How it was run: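 Rat S16 Schwann cells stably carrying firefly luciferase driven by a PMP22 intronic element, in 10% FBS, treated 24 h at 37 C. ONE-Glo luminescence normalized to PTC124 control and DMSO (0%); curves classed by r2, magnitude and activity.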

7G8 = experiment: qHTS profiling for inhibitors of Plasmodium falciparum proliferation (AID 504749); also: nearly all actives have a fitted effect of over 60% in size; also: potency is read from the fitted curve at half-maximal effect; conditions: P. falciparum in erythrocytes, SYBR Green DNA, 72 h; series mostly up to 28.7 µM
How it was run: (§1)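 SYBR Green fluorescence (ex 485 nm, em 535 nm) reports parasite DNA after 72 h compound exposure of infected red cells at 0.3% parasitemia, 2.5% hematocrit; signal normalized to 0.29 uM artemisinin and vehicle wells.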

AA1029 = experiment: as above; conditions: P. falciparum in erythrocytes, SYBR Green DNA, 72 h; series mostly up to 28.7 µM
How it was run: as §1

C2A = experiment: as above; conditions: P. falciparum in erythrocytes, SYBR Green DNA, 72 h; series mostly up to 28.7 µM
How it was run: as §1

CP185 = experiment: as above; conditions: P. falciparum in erythrocytes, SYBR Green DNA, 72 h; series mostly up to 28.7 µM
How it was run: as §1

CP194 = experiment: as above; conditions: P. falciparum in erythrocytes, SYBR Green DNA, 72 h; series mostly up to 28.7 µM
How it was run: as §1

CP201 = experiment: as above; conditions: P. falciparum in erythrocytes, SYBR Green DNA, 72 h; series mostly up to 28.7 µM
How it was run: as §1

CP211 = experiment: as above; conditions: P. falciparum in erythrocytes, SYBR Green DNA, 72 h; series mostly up to 28.7 µM
How it was run: as §1

CP238 = experiment: as above; conditions: P. falciparum in erythrocytes, SYBR Green DNA, 72 h; series mostly up to 28.7 µM
How it was run: as §1

CP252 = experiment: as above; conditions: P. falciparum in erythrocytes, SYBR Green DNA, 72 h; series mostly up to 28.7 µM
How it was run: as §1

CP262 = experiment: as above; conditions: P. falciparum in erythrocytes, SYBR Green DNA, 72 h; series mostly up to 28.7 µM
How it was run: as §1

CP297 = experiment: as above; conditions: P. falciparum in erythrocytes, SYBR Green DNA, 72 h; series mostly up to 28.7 µM
How it was run: as §1

CP329 = experiment: as above; conditions: P. falciparum in erythrocytes, SYBR Green DNA, 72 h; series mostly up to 28.7 µM
How it was run: as §1

ICS = experiment: as above; conditions: P. falciparum in erythrocytes, SYBR Green DNA, 72 h; series mostly up to 28.7 µM
How it was run: as §1

P93_24 = experiment: as above; conditions: P. falciparum in erythrocytes, SYBR Green DNA, 72 h; series mostly up to 28.7 µM
How it was run: as §1

TAB109 = experiment: as above; conditions: P. falciparum in erythrocytes, SYBR Green DNA, 72 h; series mostly up to 28.7 µM
How it was run: as §1

Ubiquitin carboxyl-terminal hydrolase 1 (Homo sapiens), sequence (O94782 whole entry, looked up): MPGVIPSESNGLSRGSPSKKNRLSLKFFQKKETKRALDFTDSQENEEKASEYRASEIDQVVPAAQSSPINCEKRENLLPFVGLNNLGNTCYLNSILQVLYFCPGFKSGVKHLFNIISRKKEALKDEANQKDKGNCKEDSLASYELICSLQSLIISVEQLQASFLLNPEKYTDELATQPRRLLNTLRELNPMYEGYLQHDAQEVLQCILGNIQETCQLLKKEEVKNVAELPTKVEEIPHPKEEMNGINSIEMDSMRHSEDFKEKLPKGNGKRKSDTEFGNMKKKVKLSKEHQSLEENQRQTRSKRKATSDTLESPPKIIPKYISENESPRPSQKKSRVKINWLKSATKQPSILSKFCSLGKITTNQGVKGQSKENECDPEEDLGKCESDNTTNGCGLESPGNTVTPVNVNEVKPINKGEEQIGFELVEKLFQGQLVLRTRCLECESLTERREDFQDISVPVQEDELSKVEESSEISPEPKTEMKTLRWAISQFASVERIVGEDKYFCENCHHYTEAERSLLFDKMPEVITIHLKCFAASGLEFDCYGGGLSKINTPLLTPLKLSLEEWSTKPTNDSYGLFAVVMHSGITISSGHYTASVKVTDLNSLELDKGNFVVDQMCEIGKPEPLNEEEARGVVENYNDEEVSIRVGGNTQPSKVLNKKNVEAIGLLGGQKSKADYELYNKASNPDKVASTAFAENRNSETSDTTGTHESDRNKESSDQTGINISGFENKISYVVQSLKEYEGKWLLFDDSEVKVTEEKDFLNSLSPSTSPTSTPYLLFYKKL
Luciferin 4-monooxygenase (Photinus pyralis), sequence (P08659 whole entry, looked up): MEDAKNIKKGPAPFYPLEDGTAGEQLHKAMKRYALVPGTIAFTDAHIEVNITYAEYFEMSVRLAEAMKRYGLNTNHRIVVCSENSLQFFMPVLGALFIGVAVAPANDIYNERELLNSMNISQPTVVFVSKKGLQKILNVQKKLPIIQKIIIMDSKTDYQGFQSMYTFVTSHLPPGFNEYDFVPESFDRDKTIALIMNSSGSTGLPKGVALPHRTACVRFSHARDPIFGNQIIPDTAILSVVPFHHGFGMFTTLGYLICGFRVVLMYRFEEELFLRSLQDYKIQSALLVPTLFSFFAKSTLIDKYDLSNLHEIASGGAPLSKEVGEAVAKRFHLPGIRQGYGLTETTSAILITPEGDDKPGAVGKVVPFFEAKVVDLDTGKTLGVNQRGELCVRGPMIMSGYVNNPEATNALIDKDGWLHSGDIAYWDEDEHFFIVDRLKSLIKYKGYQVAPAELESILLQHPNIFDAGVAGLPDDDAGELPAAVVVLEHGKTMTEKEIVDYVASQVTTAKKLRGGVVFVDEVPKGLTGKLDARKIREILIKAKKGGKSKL

| SMILES | outcome [1] | Potency [2] | outcome [3] | Potency [4] | Potency [5] | Potency (7G8) | Potency (AA1029) | Potency (C2A) | Potency (CP185) | Potency (CP194) | Potency (CP201) | Potency (CP211) | Potency (CP238) | Potency (CP252) | Potency (CP262) | Potency (CP297) | Potency (CP329) | Potency (ICS) | Potency (P93_24) | Potency (TAB109) |
| --- | --- | --- | --- | --- | --- | --- | --- | --- | --- | --- | --- | --- | --- | --- | --- | --- | --- | --- | --- | --- |
| CN(C)C(=O)c1ccc(-c2nc(Nc3ccc(F)cc3)c3ccccc3n2)cc1 | inactive | – | – | – | – | – | – | – | – | – | – | – | – | – | – | – | – | – | – | – |
| O=C(O)[C@@H](O)[C@@H](O)[C@H](O)[C@H](O)CO | – | inactive | inactive | inactive | inactive | 2 µM (active) | inactive | inactive | inactive | inactive | inactive | inactive | inactive | inactive | inactive | inactive | inactive | 2.24 µM (active) | 10 µM (active) | 10 µM (active) |
| C[C@]12CC[C@H]3c4ccc(O)cc4CC[C@@H]3[C@H]1CC[C@@H]2OP(=O)(O)O | – | inactive | inactive | inactive | inactive | inactive | inactive | inactive | inactive | inactive | inactive | inactive | inactive | inactive | inactive | inactive | inactive | inactive | inactive | inactive |
| N[C@@H](Cc1ccccc1)C(=O)O | inactive | inactive | – | inactive | inactive | inactive | inactive | inactive | inactive | inactive | inactive | inactive | inactive | inactive | inactive | inactive | inactive | inactive | inactive | inactive |
